From ChEMBL document CHEMBL4513216, “Probing the Open Global Health Chemical Diversity Library for Multistage-Active Starting Points for Next-Generation Antimalarials” (ACS Infect Dis, 2020)
The campaign covered roughly 69,000 compounds. About 8,600 (12%) showed an effect of 50% or more. The list comes from a sample in which strong results are over-represented; it also holds similar structures and randomly drawn compounds.

The compounds below were run on Plasmodium berghei (assay: Screen against P. berghei liver stage (PbLuc), transformed with Luciferase, at 10uM). Conditions: tested at 10 uM.
Type: functional, HepG2

Structure (SMILES)	INHIBITION
CSCCC(NC(=O)c1ccc2ccccc2n1)C(=O)O (stereo not given)	42.6%
Cc1cnn(CC(C)NCc2cc(=O)n3ccccc3n2)c1 (stereo not given)	89.6%
COC(=O)CC1CCN(C(=O)c2ccccc2-n2nnnc2C)CC1	9.57%
CN(C)C(=O)C1CCN(C2CCN(CC3CCC3)CC2)CC1	26.5%
CCOCCN1CCN(C=C2NN=C(c3occc3C)O2)CC1	70.3%
CN(C)Cc1cnn(-c2ccccc2C(=O)N(C)Cc2ccccc2)c1	-52.6%
CCn1c(C2CCCN(Cc3ccc(F)cc3Cl)C2)nn(C)c1=O (stereo not given)	-36.4%
Fc1cccnc1Oc1cc(F)c(CN2CCCC2)c(Cl)c1	60.9%
COCCN(Cc1cccc(OCCO)c1)Cc1ccccc1F	13%
Cc1noc(C)c1CN1C[C@H](C)[C@]2(CCN(Cc3cccnc3)C2=O)C1	13.7%
COc1ccccc1C1(CNc2snc(Cl)c2C#N)CCCC1	80.2%
Cn1ccc(C(=O)N2C[C@@H]3CCN(c4cccnc4)C[C@@H]3C2)n1	32.1%
OCc1nnc2n1CCN(c1cnccn1)C2	28.5%
c1cnc(N2CCCC3(CCN(Cc4ccsc4)C3)C2)nc1 (stereo not given)	53.2%
NCCC(=O)Nc1ccc(-c2ccccc2)cc1	14.5%
CC(C)(C)n1ncc(NCCc2ccccc2C(F)(F)F)c(Cl)c1=O	76.6%
Nc1cc2c(nn1)CCN(C(=O)c1cccc3c1OCCO3)C2	44.2%
CC(C)NC(=O)C1CN(C(=O)Nc2ccc(F)cc2)CC12CCOCC2 (stereo not given)	14.8%
O=C(NCC1(c2ccc(F)cc2)CCCC1)N1CCOC(CO)C1 (stereo not given)	-14.3%
CC(NC(=O)NCc1c(F)cccc1Cl)(C(=O)O)c1ccco1 (stereo not given)	14.1%
COCCN(Cc1cnn(C)c1)CC1CCOC1 (stereo not given)	19.8%
COc1ccccc1OC1(C(=O)O)CCN(c2nccnc2OC)CC1	3.03%
Cc1cc(N2CCC(NC(=O)C3CC3)CC2)nc(-c2ccncc2)n1	23.4%
O=C(c1cc(C2CC2)n[nH]1)N1C[C@H]2CC[C@](O)(c3ccccc3F)[C@H]2C1	-16.56%
CN(C)C(=O)CN1CCCN(CC2CCOc3ccccc3C2)CC1 (stereo not given)	75.2%
CCn1cc(NS(=O)(=O)c2ccc(Br)s2)c(C(=O)NCC(C)C)n1	-0.217%
O=C(c1cnn(-c2ccccc2)n1)N1CCCC(n2cccn2)C1 (stereo not given)	33.8%

Structure (SMILES)	INHIBITION
CN1CC(=O)N(c2ccccc2)CC12CCN(CC1CC1)C2 (stereo not given)	48.9%
Cn1ccnc1CNCCNc1ncc(Cl)cc1Cl	1.51%
NC1CCC(n2cc(C(=O)NC3CCc4ccccc4C3)nn2)CC1 (stereo not given)	25.5%
CN(C)CCN1CC2(CCC1=O)CCN(C(=O)c1ccn(C)n1)CC2	35.1%
CN(CCC(C)(C)O)C(=O)C1CCC(=O)N(Cc2ccc(Cl)cc2)C1 (stereo not given)	46.9%
CC(=O)N1CCCC2(C1)CN(C(=O)c1ccncc1)CCO2 (stereo not given)	27.6%
NC(=O)c1c(NC(=O)CCC(=O)O)sc2c1CCc1ccccc1-2	-13%
Cc1cccc(C(=O)N2CCCCC2c2nc3cc(F)ccc3[nH]2)n1 (stereo not given)	39.1%
O=C(CCc1ccsc1)N1CCCCC1Cn1cccn1 (stereo not given)	-23.9%
O=C(NCc1nnc2n1CCC2)c1cn(-c2cccc(Br)c2)nn1	35.7%
Cc1cc2ccccc2n1CCC(=O)N1CCN(C)CC1C(N)=O (stereo not given)	34.9%
Cc1nn(CCC(=O)N(C)Cc2c(Cl)cnn2C)cc1Br	18.3%
O=C(CNc1cc(-n2cnnn2)ccc1F)NCc1ccccc1	53.4%
CCOc1cccc(CNCc2ccc(NC(=O)NC(C)C)cc2)c1	-18%
Cc1nn(C)c2nc(N3CCCCC3c3nccs3)sc12 (stereo not given)	28.7%
Cc1nn(-c2ccccn2)c2c1C(c1cnn(C)c1)SCC(=O)N2 (stereo not given)	41.5%
O=C(NCCCn1cccn1)C1COCC(=O)N1Cc1ccccc1 (stereo not given)	49%
CN(C)S(=O)(=O)N1C[C@H]2CCC[C@@]2(COCc2ccccn2)C1	31.9%
NC(=O)C1CCN(C(=O)c2ccn(-c3cccc(Cl)c3)n2)C1 (stereo not given)	-1.14%
CC(=O)N1CCC(CCc2ccnc(Nc3ccccn3)c2)CC1	40.65%
CCOC1COC2(CCN(c3ncc(C)cn3)CC2)C1 (stereo not given)	10.6%
CS(=O)(=O)NC1(CCc2ccc(NC(=O)C3CC3)nc2)CCCCC1	40.6%
C=Cc1ccc(C(=O)N2CCCC(Nc3ccc(OC)cc3)C2)cc1 (stereo not given)	73.5%
O=c1[nH]c(N2CCOCC2)nc2c1CN(Cc1cccnc1)CC2	-4.51%
O=C(c1cnccn1)N1CCCC(Cc2ccccn2)C1 (stereo not given)	31.8%
CN(C)[C@@H]1CN(C(=O)COc2cccc(F)c2)C[C@H]1O	54.5%
CCC(=O)N1C[C@@H]2CCN(c3cnccn3)C[C@@H]2C1	-18.4%

Structure (SMILES)	INHIBITION
COc1cccc(CC(=O)N2CCCC(c3n[nH]c4nccnc34)C2)c1 (stereo not given)	2.71%
CC(=O)N1CCN(C2CCc3ccccc32)CC1 (stereo not given)	64.7%
Cc1cnc(NCCCN2CCc3ccccc32)nc1	-15.4%
CN(Cc1cn2c(n1)CN(C1CCOCC1)CC2)Cc1ccco1	56.7%
COc1ccc(C)cc1NC(=O)Nc1cnc(N2CCOCC2)nc1	50.2%
CS(=O)(=O)N1CC2(CCCN2Cc2ccc(Cl)cc2)Cc2ccccc21 (stereo not given)	23.4%
N#Cc1cccc(CN2CCC3(CC(C(=O)NCC4CC4)=NO3)C2)c1 (stereo not given)	52%
CN(C)c1ccc(C(=O)N2CCN(Cc3cscn3)CC2)cn1	-0.219%
CC1COCCN1Cc1nc(-c2cccc(C(F)(F)F)c2)no1 (stereo not given)	9.54%
Cc1ccoc1C(=O)N1CCOCC2(CCN(c3ncccn3)C2)C1 (stereo not given)	-19.9%
Cc1ccc(CN(Cc2ccccn2)C(=O)C2CCCCCN2C)s1 (stereo not given)	27.6%
CN(C(=O)Cc1ccc(NC(=O)NC2CCC2)cc1)c1ccccc1	55.3%
Cc1cccc(N2CC3(CCN(c4nncs4)C3)CC2=O)c1 (stereo not given)	14.5%
Cc1sc(NC(=O)CN(C)CCOc2cccc(F)c2)c(C)c1C	9.14%
CCCN1CCC2(CC1)COc1ccccc1S(=O)(=O)N(CC1CC1)C2	-17.1%
COCCNC(=O)[C@H]1C[C@@H]2CCN(c3ncccn3)C[C@@H]2O1	25.3%
COc1ccc(CNCC2CCN(c3ccccc3OC)C2)cc1O (stereo not given)	-29.1%
CS(=O)(=O)NC[C@@H]1OC[C@H]2CN(Cc3ccsc3)CC[C@H]21	-4.32%
CCCn1ccnc1-c1nccn1CCC(N)=O	29.8%
Cc1ccn(-c2ccnc(N3CCC(N4CCCCC4)CC3)n2)n1	-13%
CN(CCC(=O)N1CCCC(Cc2cccnc2)C1)Cc1cccnc1 (stereo not given)	38.2%
Cc1cccc(-c2noc([C@@H]3C[C@@H](O)CN3CC3CCCCC3)n2)c1	-27.5%
CCC(N)C(=O)N1CCC(OCc2ccc(Cl)c(Cl)c2)CC1 (stereo not given)	47.7%
O=C(CSC1=NS(=O)(=O)c2cc(F)ccc2N1)Nc1cccc(Cl)c1	16.6%
OCCN1CCC(CNCc2ccccc2OC(F)(F)F)CC1	4.8%
COc1cccc(COCC(=O)N2CCCN(CC(N)=O)CC2)c1	-101%
CCN(Cc1cccc2c1OCO2)CC1CCCO1 (stereo not given)	50.5%

Structure (SMILES)	INHIBITION
O=C(CC1CCCCC1)N1CCOCC1CO (stereo not given)	-40%
COCCNC(=O)[C@@H]1CN(Cc2sccc2C)C[C@H]2OCC[C@H]21	16.8%
CCCn1ncc(CN2C[C@@H]3CCCN3C[C@@H]2Cc2ccccc2)c1C	29.3%
CO[C@H]1CN(C(=O)c2ccccn2)[C@@H]2CCCO[C@H]12	36.4%
CCOCC1CCN(C(=O)C(c2ccc(F)cc2)N(C)C)CC1 (stereo not given)	17.5%
O=S(=O)(CCN1CCCCC1Cn1cccn1)c1ccccc1 (stereo not given)	25.8%
Cc1cc(C)n(CC(=O)NC(Cc2ccsc2)c2ccccn2)c(=O)n1 (stereo not given)	54%
Cc1noc(C)c1CN1CCCC2(CCN(CC3CCCC3)C2)C1 (stereo not given)	49.4%
c1cncc(CN2CC[C@@H]3O[C@H](COCCN4CCCC4)CC[C@@H]32)c1	-51%
Cc1nn(C)c(N2CCOCC2)c1CNC1COc2ccccc2C1 (stereo not given)	5.03%
CC[C@H](C)[C@H](NC(=O)Cn1ccc2ccc(F)cc21)C(=O)OC	-24.6%
CC1(c2ncc(CN3CCOCC3)cn2)CCCCO1 (stereo not given)	18.04%
CCS(=O)(=O)N1Cc2nnn(C)c2C(COCCN(C)C)C1 (stereo not given)	48.2%
Cc1ccccc1-c1noc(CN2CC(n3cccn3)C2)n1	-33.7%
Cc1cc(CN2CCN(c3ccc4nncn4n3)C(C)C2)no1 (stereo not given)	59%
Cc1cc(CN(CC(N)=O)CC(C)C)on1	43.2%
O=C(NCCCN1CCOCC1)c1ccc(Cl)cc1Cl	-4.52%
CC(C)(C)c1ccn(C2(C(=O)O)CCN(c3ccnc(N)n3)CC2)n1	34.5%
FC(F)(F)c1cccc(OC2CCN(Cc3ccccn3)CC2)c1	40.7%
CCOCC(O)CN1CCN(C(=O)c2cc(C)ccc2OC)CC1 (stereo not given)	-35.7%
Cc1nn(C)c(C)c1CC(=O)N1CCCC(CNS(C)(=O)=O)C1 (stereo not given)	50.2%
CCN(CC)Cc1cc(=O)n2c(n1)CN(C(=O)c1ccc[nH]1)CCC2	58.4%
N#Cc1cccc(C(=O)N2C[C@@H]3CC[C@H]2CN(C(=O)C2CCC2)C3)c1	28.5%
N#CCC(=O)NCc1nnc2n1CCN(Cc1cccs1)C2	0.164%
